About 83,000 compounds went through this panel and 20% of them were active in at least one assay; those are over-represented in the sample as a whole.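 48-hour exposure, single concentration, 96-well plates; percent growth endpoint where 0 means no net growth. Active: below 10.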 Unmarked numbers belong to inactive results. Active and inactive are the calls of the source.
What follows are molecules tested on SR leukemia (assay: NCI-60 one-dose screen, 48 h (100 = growth as untreated, 0 = no growth, -100 = all killed)). Conditions: 10 µM unless noted.

Row | Compound | growth
1 | C#CCOc1ccc(/C=N/Nc2nc(-c3cc4cc(OC)ccc4oc3=O)cs2)cc1OC | 34.7%
2 | COc1cc(-c2nc3cc(Cl)c(Cl)cc3[nH]2)ccc1OCc1nnc(-c2cccs2)o1 | 31.1%
3 | COc1ccc(N2N=C(c3ccc4c(c3)OCO4)CC2c2cccc(NC(=O)CCCNS(=O)(=O)c3ccc(F)cc3)c2)cc1 (stereo not drawn) | 18.3%
4 | C=C1CC[C@@H]2[C@]3(C)COC(c4ccccc4)O[C@@H]3CC[C@@]2(C)[C@@H]1C/C=C1/C(=O)OCC1OC(C)=O (stereo partly drawn) | -32.8% (active)
5 | Cc1sc2c(c1C)C(c1ccc(Cl)cc1)=N[C@@H](CC(=O)NCCCCCNC(=O)COc1ccc(C3CCC(=O)NC3=O)cc1)c1nnc(C)n1-2 (stereo partly drawn) | 37.5%

These molecules were tested on RPMI-8226 leukemia in the same assay as above. Conditions: 10 µM unless noted.

Row | Compound | growth
6 | COc1c(F)ccc(C(=O)Nc2ccc3nc(NC(=O)C4CCCN(S(=O)(=O)c5ccc(Br)s5)C4)sc3c2)c1F (stereo not drawn) | 46.7%
7 | Cc1ccc(-c2nc(Nc3ccccc3S(N)(=O)=O)c3ccccc3n2)cc1 | 59.7%
8 | Clc1cccc(Cl)c1/C=C/c1cc(/C=C/c2ccc(Br)cc2)c2ccccc2n1 | 86.6%
9 | COc1ccc(/C=C/c2n(Cc3ccc4ccccc4c3)c3ccccc3[n+]2Cc2ccc3ccccc3c2)cc1 | -48.5% (active)
10 | C#CCOc1cc(N(CC)CC)ccc1C(C(=O)NC(C)(C)C)N(C(=O)C1CCc2cc(F)ccc2O1)c1ccc(Br)cc1 (stereo not drawn) | 44.7%
11 | CSc1ccc(C(=O)Nc2ccc3nnn(/C(C#N)=C/c4ccccn4)c3c2)cc1 | -40.8% (active)
12 | COC(=O)/C=C/c1cccc2c1C(=O)NC(C)(c1cc3ccccc3oc1=O)N2 (stereo not drawn) | 82.6%
13 | O=C(COc1ccc2c(c1)CCCC(=O)N2)NCc1ccccc1 | 94.9%
14 | COc1ccc(Cc2nn(CC(=O)N/N=C/c3ccc(F)cc3)c(=O)c3c(C)noc23)cc1 | 64.7%
15 | CCCSc1nc(NCCc2c[nH]c3ccccc23)c(C#N)c(-c2ccc(F)cc2)n1 | 38.4%
16 | O=C(O)Cn1c(O)c(/C=C2/C=c3cc4c(cc3=NC2=O)OCCO4)sc1=S | 98.2%
17 | COc1ccc(C(=O)/C=C/c2ccc(OCc3ccc(F)cc3)c(OC)c2)cc1OC | 1.35% (active)
18 | Cn1cc(-c2cc(N)n3nc(-c4c[nH]c5ccccc45)cc3n2)c2cc(Br)cnc21 | -14.8% (active)
19 | CC(=O)/C=C/c1cccc2c1C(=O)NC(C)(c1cc3cc(Br)ccc3oc1=O)N2 (stereo not drawn) | 2.71% (active)
20 | CCN(CC)c1ccc(/C=N/Nc2nc(-c3ccc(Br)cc3)cs2)c(O)c1 | 38.4%
21 | CC1(C)CC[C@]2(C(=O)O)CC[C@]3(C)C(=CCC4[C@@]5(C)C[C@@H](O)[C@@H]6OC(c7ccco7)OC[C@@]6(C)C5CC[C@]43C)C2C1 (stereo partly drawn) | 15%
22 | C/C(=N\N=C\c1cc([N+](=O)[O-])ccc1Cl)c1ccc2c(c1)Nc1ccccc1S2 | 71.7%
23 | CN(C)c1nc(NCCNS(=O)(=O)c2ccc(C3=Nc4c(N)nc(N)nc4NC(c4ccc(C(F)(F)F)cc4)C3)cc2)nc(Nc2ccc(F)cc2)n1 (stereo not drawn) | -13.1% (active)
24 | Cn1cc(-c2cc(N)n3nc(-c4cn(C)c5ccc(Cl)cc45)cc3n2)c2ccccc21 | 109%

Row | Compound | growth
25 | O=C(/C=C/c1ccc(-c2ccccc2)cc1)c1nc2ccccc2n1Cc1ccc(Br)cc1 | 14.1%
26 | COc1cc2c(c(OC)c1OC)C(=O)CC(c1cccc(NC(=O)c3cc(NC(=O)[C@H](CO)NC(=O)OC(C)(C)C)ccc3Cl)c1)O2 (stereo partly drawn) | 17.9%
27 | CC(=O)c1cccc(NC(=O)CCC(=O)NS(=O)(=O)c2ccc(C)cc2)c1 | 99.8%
28 | C#CCOc1ccc(/C=N/Nc2nc(-c3ccc(F)cc3)cs2)cc1OC | 35.5%
29 | CC1(C)CC[C@]2(C(=O)O)CC[C@]3(C)C(=CCC4[C@@]5(C)C[C@@H](O)[C@@H]6OC(c7ccccc7Br)OC[C@@]6(C)C5CC[C@]43C)C2C1 (stereo partly drawn) | 8.21% (active)
30 | COc1cc2oc(-c3cccc(C(=O)Nc4ccc(Cl)cc4)c3)cc(=O)c2c(OCCNC(=O)[C@H](CCC(=O)OC(C)(C)C)NC(=O)OC(C)(C)C)c1OC | 78.1%
31 | O=C(O)c1ccc(-c2ccc(/C=N/NC(=O)c3[nH]c4ccc(Br)cc4c3-c3ccccc3)o2)cc1 | 14.8%
32 | CCCCc1c(Nn2cnnn2)no[n+]1[O-] | 45.8%
33 | CC1=C(C(=O)OCc2ccccc2)C(c2c(O)cc(O)cc2O)n2c(nc3ccccc32)N1 (stereo not drawn) | 81.9%
34 | O=C(/C=C/c1cccc(OCc2ccccc2)c1)c1nc2ccccc2[nH]1 | -52% (active)
35 | CC(=O)OCC1OC(OC2C(COC(C)=O)OC(n3cc(COc4ccc5ccc(=O)oc5c4)nn3)C(OC(C)=O)C2OC(C)=O)C(OC(C)=O)C(OC(C)=O)C1OC(C)=O (stereo not drawn) | 97.3%
36 | COc1ccc2oc3c4[nH]c5ccccc5c4c4c(c3c2c1)C(=O)N(C(=O)OC(C)(C)C)C4=O | -10.4% (active)
37 | O=C(c1ccccc1)c1ccc2nc(-c3ccc(F)cc3)[nH]c2c1 | 43.1%
38 | CC1(C)CC[C@]2(C(=O)Nc3ccc(Br)cc3)CC[C@]3(C)C(=CCC4[C@@]5(C)C[C@@H](O)[C@H](O)[C@@](C)(CO)C5CC[C@]43C)C2C1 (stereo partly drawn) | -33.5% (active)
39 | C#CCOc1ccc(/C=N/Nc2nc(-c3cc4cc(OC)ccc4oc3=O)cs2)cc1OC | 50.9%
40 | COc1cc(-c2nc3cc(Cl)c(Cl)cc3[nH]2)ccc1OCc1nnc(-c2cccs2)o1 | 59.2%
41 | COc1ccc(N2N=C(c3ccc4c(c3)OCO4)CC2c2cccc(NC(=O)CCCNS(=O)(=O)c3ccc(F)cc3)c2)cc1 (stereo not drawn) | 39.4%
42 | C=C1CC[C@@H]2[C@]3(C)COC(c4ccccc4)O[C@@H]3CC[C@@]2(C)[C@@H]1C/C=C1/C(=O)OCC1OC(C)=O (stereo partly drawn) | -42.4% (active)
43 | Cc1sc2c(c1C)C(c1ccc(Cl)cc1)=N[C@@H](CC(=O)NCCCCCNC(=O)COc1ccc(C3CCC(=O)NC3=O)cc1)c1nnc(C)n1-2 (stereo partly drawn) | -3.88% (active)

Source: PubChem BioAssay (NCI)
